Over roughly 2,900 compounds, “NF-kB SEAP reporter activity, fold change vs agonist alone” has its median near 0.99; the highest 2% begin near 2.6. The list comes from a sample in which the highest values are over-represented; it also holds similar structures and randomly drawn compounds.
Assays:
[1] = system: RAW-Dual; experiment: NF-kB SEAP reporter activity, fold change vs agonist alone; cytotoxicity flag (confluency mask): not cytotoxic; higher = enhanced NF-kB activity
In short: (§1)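 Cytotoxic wells were those whose IncuCyte confluency was below 70% of agonist controls in both mask sets. The cells were RAW-Dual macrophages at 50,000 cells/well in DMEM on 384-well plates, dosed with 50 nL of library stock by pin tool, stimulated with a PRR agonist 1 h later, and kept at 37 °C, 5% CO2 for 20 hours. IRF and NF-κB reporter activity, as fold change over agonist-alone wells, came from supernatant read by QuantiLuc luminescence and QuantiBlue absorbance, respectively.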

[2] = system: RAW-Dual; experiment: NF-kB SEAP reporter activity, fold change vs agonist alone; higher = enhanced NF-kB activity
In short: as §1

[3] = system: RAW-Dual; experiment: NF-kB SEAP reporter activity, fold change vs agonist alone; cytotoxicity flag (confluency mask): cytotoxic (confluency <70% of control); higher = enhanced NF-kB activity
In short: as §1

[4] = agonist: ODN 1826 (TLR9) 0.5 ug/mL
[5] = agonist: Pam2CSK4 (TLR2/6) 0.1 ug/mL
[6] = agonist: Pam3CSK4 (TLR2/1) 0.1 ug/mL
[7] = library stock concentration (final ~1000-fold dilution): 2 mM, cytotoxicity flag (confluency mask): not cytotoxic, agonist: Imiquimod (TLR7) […]
[8] = library stock concentration (final ~1000-fold dilution): 2 mM, cytotoxicity flag (confluency mask): not cytotoxic, agonist: MPLA (TLR4) […]
[9] = library stock concentration (final ~1000-fold dilution): 10 mM, cytotoxicity flag (confluency mask): not cytotoxic, agonist: Imiquimod (TLR7) […]
[10] = library stock concentration (final ~1000-fold dilution): 10 mM, cytotoxicity flag (confluency mask): not cytotoxic, agonist: MPLA (TLR4) […]
[11] = library stock concentration (final ~1000-fold dilution): 10 mM, cytotoxicity flag (confluency mask): cytotoxic (confluency <70% of control), agonist: Imiquimod (TLR7) […]
[12] = library stock concentration (final ~1000-fold dilution): 10 mM, cytotoxicity flag (confluency mask): cytotoxic (confluency <70% of control), agonist: MPLA (TLR4) […]

C/C=C1/C2C=C(C)CC1(N)c1ccc(=O)[nH]c1C2 (stereo not given) (library stock concentration (final ~1000-fold dilution): 2 mM)
NF-kB SEAP reporter activity ([1]; agonist: LPS (TLR4) 0.1 ug/mL): 1.33
NF-kB SEAP reporter activity [1, 4]: 1.01
NF-kB SEAP reporter activity [1, 5]: 1.14
NF-kB SEAP reporter activity [1, 6]: 1.01

C/C=C1/C2C=C(C)CC1(N)c1ccc(=O)[nH]c1C2 (stereo not given)
NF-kB SEAP reporter activity [2, 7]: 0.822
NF-kB SEAP reporter activity [2, 8]: 1.1

CC1c2cccc(O)c2C(=O)C2=C(O)C3(O)C(=O)C(C(N)=O)=C(O)C(N(C)C)C3C(O)C21.CC1c2cccc(O)c2C(=O)C2=C(O)C3(O)C(=O)C(C(N)=O)=C(O)C(N(C)C)C3C(O)C21.CCO.Cl.Cl.O (stereo not given) (library stock concentration (final ~1000-fold dilution): 10 mM)
NF-kB SEAP reporter activity ([1]; agonist: LPS (TLR4) 0.1 ug/mL): 1.6
NF-kB SEAP reporter activity [1, 4]: 0.969
NF-kB SEAP reporter activity [1, 5]: 1.26
NF-kB SEAP reporter activity [1, 6]: 0.938

CC1c2cccc(O)c2C(=O)C2=C(O)C3(O)C(=O)C(C(N)=O)=C(O)C(N(C)C)C3C(O)C21.CC1c2cccc(O)c2C(=O)C2=C(O)C3(O)C(=O)C(C(N)=O)=C(O)C(N(C)C)C3C(O)C21.CCO.Cl.Cl.O (stereo not given)
NF-kB SEAP reporter activity [2, 9]: 0.998
NF-kB SEAP reporter activity [2, 10]: 1.13

O=C(O)/C(S)=C/c1c[nH]c2ccc(F)cc12
NF-kB SEAP reporter activity [2, 9]: 0.865
NF-kB SEAP reporter activity [2, 10]: 1.08

O=C(O)/C(S)=C/c1c[nH]c2ccc(F)cc12 (library stock concentration (final ~1000-fold dilution): 10 mM)
NF-kB SEAP reporter activity ([1]; agonist: LPS (TLR4) 0.1 ug/mL): 0.886
NF-kB SEAP reporter activity [1, 4]: 0.864
NF-kB SEAP reporter activity [1, 5]: 0.988
NF-kB SEAP reporter activity [1, 6]: 0.934

COC(=O)C1=C(C)NC(C)=C(C(=O)OCCN2CCN(C(c3ccccc3)c3ccccc3)CC2)C1c1cccc([N+](=O)[O-])c1.Cl.Cl (stereo not given)
NF-kB SEAP reporter activity [2, 9]: 0.58
NF-kB SEAP reporter activity [2, 10]: 0.873

COC(=O)C1=C(C)NC(C)=C(C(=O)OCCN2CCN(C(c3ccccc3)c3ccccc3)CC2)C1c1cccc([N+](=O)[O-])c1.Cl.Cl (stereo not given) (library stock concentration (final ~1000-fold dilution): 10 mM)
NF-kB SEAP reporter activity ([1]; agonist: LPS (TLR4) 0.1 ug/mL): 0.834
NF-kB SEAP reporter activity [1, 4]: 0.364
NF-kB SEAP reporter activity [1, 5]: 0.241
NF-kB SEAP reporter activity [1, 6]: 0.405

CN(C)CCOC(c1ccccc1)c1ccccc1.Cl (library stock concentration (final ~1000-fold dilution): 10 mM)
NF-kB SEAP reporter activity ([1]; agonist: LPS (TLR4) 0.1 ug/mL): 1.27
NF-kB SEAP reporter activity [1, 4]: 0.728
NF-kB SEAP reporter activity [1, 5]: 0.917
NF-kB SEAP reporter activity [1, 6]: 1.1

CN(C)CCOC(c1ccccc1)c1ccccc1.Cl
NF-kB SEAP reporter activity [2, 9]: 1.39
NF-kB SEAP reporter activity [2, 10]: 0.886

Cl.Cl.Cn1cc(CNCC2CCN(c3ncc(C(=O)NO)cn3)CC2)c2ccccc21 (library stock concentration (final ~1000-fold dilution): 10 mM)
NF-kB SEAP reporter activity ([3]; agonist: LPS (TLR4) 0.1 ug/mL): 7.01
NF-kB SEAP reporter activity [3, 4]: 1.95
NF-kB SEAP reporter activity [3, 5]: 1.13
NF-kB SEAP reporter activity [3, 6]: 1.93

Cl.Cn1cc(C(=O)C2CCc3nc[nH]c3C2)c2ccccc21 (stereo not given)
NF-kB SEAP reporter activity [2, 9]: 0.775
NF-kB SEAP reporter activity [2, 10]: 0.816

Cl.Cn1cc(C(=O)C2CCc3nc[nH]c3C2)c2ccccc21 (stereo not given) (library stock concentration (final ~1000-fold dilution): 10 mM)
NF-kB SEAP reporter activity ([1]; agonist: LPS (TLR4) 0.1 ug/mL): 1.01
NF-kB SEAP reporter activity [1, 4]: 0.67
NF-kB SEAP reporter activity [1, 5]: 0.928
NF-kB SEAP reporter activity [1, 6]: 0.877

Cn1cc(CC(N)C(=O)O)c2ccccc21 (stereo not given) (library stock concentration (final ~1000-fold dilution): 2 mM)
NF-kB SEAP reporter activity ([1]; agonist: LPS (TLR4) 0.1 ug/mL): 1.05
NF-kB SEAP reporter activity [1, 4]: 1.22
NF-kB SEAP reporter activity [1, 5]: 1.19
NF-kB SEAP reporter activity [1, 6]: 1.05

Cn1cc(CC(N)C(=O)O)c2ccccc21 (stereo not given)
NF-kB SEAP reporter activity [2, 7]: 0.994
NF-kB SEAP reporter activity [2, 8]: 1.05

Cl.Cl.Cn1cc(CNCC2CCN(c3ncc(C(=O)NO)cn3)CC2)c2ccccc21
NF-kB SEAP reporter activity [2, 11]: 2.52
NF-kB SEAP reporter activity [2, 12]: 2.65

COc1ccc(CCC(=O)N(c2nccc3ccccc23)C2CCCNC2)cc1 (stereo not given)
NF-kB SEAP reporter activity [2, 9]: 1.07
NF-kB SEAP reporter activity [2, 10]: 1.29

COc1ccc(CCC(=O)N(c2nccc3ccccc23)C2CCCNC2)cc1 (stereo not given) (library stock concentration (final ~1000-fold dilution): 10 mM)
NF-kB SEAP reporter activity ([1]; agonist: LPS (TLR4) 0.1 ug/mL): 1.05
NF-kB SEAP reporter activity [1, 4]: 0.84
NF-kB SEAP reporter activity [1, 5]: 1.09
NF-kB SEAP reporter activity [1, 6]: 1.08

CS(=O)(=O)c1cccc(CC(NC(=O)c2c(Cl)cc3c(c2Cl)CCN(C(=O)c2ccc4ccoc4c2)C3)C(=O)O)c1 (stereo not given) (library stock concentration (final ~1000-fold dilution): 10 mM)
NF-kB SEAP reporter activity ([1]; agonist: LPS (TLR4) 0.1 ug/mL): 0.994
NF-kB SEAP reporter activity [1, 4]: 1
NF-kB SEAP reporter activity [1, 5]: 1.03
NF-kB SEAP reporter activity [1, 6]: 0.941

CS(=O)(=O)c1cccc(CC(NC(=O)c2c(Cl)cc3c(c2Cl)CCN(C(=O)c2ccc4ccoc4c2)C3)C(=O)O)c1 (stereo not given)
NF-kB SEAP reporter activity [2, 9]: 0.947
NF-kB SEAP reporter activity [2, 10]: 1.04

O=[N+]([O-])c1ccc(S(=O)(=O)N2CCN(c3ccnc4cc(Cl)ccc34)CC2)c([N+](=O)[O-])c1
NF-kB SEAP reporter activity [2, 11]: 0.787
NF-kB SEAP reporter activity [2, 12]: 0.37

O=[N+]([O-])c1ccc(S(=O)(=O)N2CCN(c3ccnc4cc(Cl)ccc34)CC2)c([N+](=O)[O-])c1 (library stock concentration (final ~1000-fold dilution): 10 mM)
NF-kB SEAP reporter activity ([3]; agonist: LPS (TLR4) 0.1 ug/mL): 0.384
NF-kB SEAP reporter activity [3, 4]: 0.333
NF-kB SEAP reporter activity [3, 5]: 0.229
NF-kB SEAP reporter activity [3, 6]: 0.196

Cn1cc(/C=C/C(=O)c2cccc(F)c2)cc1/C=C/C(=O)NO
NF-kB SEAP reporter activity [2, 9]: 0.803
NF-kB SEAP reporter activity [2, 10]: 1.06

COc1cccc(NC(=O)/C=C/c2ccc(Cl)cc2)c1
NF-kB SEAP reporter activity [2, 9]: 1.02
NF-kB SEAP reporter activity [2, 10]: 1.04

O=C(/C=C/c1cccc(S(=O)(=O)Nc2ccccc2)c1)NO (library stock concentration (final ~1000-fold dilution): 10 mM)
NF-kB SEAP reporter activity ([3]; agonist: LPS (TLR4) 0.1 ug/mL): 5.83
NF-kB SEAP reporter activity [3, 4]: 2.3
NF-kB SEAP reporter activity [3, 5]: 0.848
NF-kB SEAP reporter activity [3, 6]: 1.76

Cn1cc(/C=C/C(=O)c2cccc(F)c2)cc1/C=C/C(=O)NO (library stock concentration (final ~1000-fold dilution): 10 mM)
NF-kB SEAP reporter activity ([1]; agonist: LPS (TLR4) 0.1 ug/mL): 1.26
NF-kB SEAP reporter activity [1, 4]: 0.787
NF-kB SEAP reporter activity [1, 5]: 0.605
NF-kB SEAP reporter activity [1, 6]: 0.528

O=C(/C=C/c1cccc(S(=O)(=O)Nc2ccccc2)c1)NO
NF-kB SEAP reporter activity [2, 11]: 2.39
NF-kB SEAP reporter activity [2, 12]: 2.58

COc1cccc(NC(=O)/C=C/c2ccc(Cl)cc2)c1 (library stock concentration (final ~1000-fold dilution): 10 mM)
NF-kB SEAP reporter activity ([1]; agonist: LPS (TLR4) 0.1 ug/mL): 1.18
NF-kB SEAP reporter activity [1, 4]: 0.828
NF-kB SEAP reporter activity [1, 5]: 0.682
NF-kB SEAP reporter activity [1, 6]: 0.711

CC(=O)Oc1cc2c(s1)CCN(C(C(=O)C1CC1)c1ccccc1F)C2.Cl (stereo not given) (library stock concentration (final ~1000-fold dilution): 10 mM)
NF-kB SEAP reporter activity ([1]; agonist: LPS (TLR4) 0.1 ug/mL): 0.766
NF-kB SEAP reporter activity [1, 4]: 0.821
NF-kB SEAP reporter activity [1, 5]: 0.958
NF-kB SEAP reporter activity [1, 6]: 0.688

CC(=O)Oc1cc2c(s1)CCN(C(C(=O)C1CC1)c1ccccc1F)C2.Cl (stereo not given)
NF-kB SEAP reporter activity [2, 10]: 0.869

C=CC(=O)N1CC/C(=C\c2ccc(F)c([N+](=O)[O-])c2)C(=O)/C(=C/c2ccc(F)c([N+](=O)[O-])c2)C1 (library stock concentration (final ~1000-fold dilution): 10 mM)
NF-kB SEAP reporter activity ([1]; agonist: LPS (TLR4) 0.1 ug/mL): 0.222
NF-kB SEAP reporter activity [1, 4]: 0.198
NF-kB SEAP reporter activity [1, 5]: 0.0699
NF-kB SEAP reporter activity [1, 6]: 0.144

C=CC(=O)N1CC/C(=C\c2ccc(F)c([N+](=O)[O-])c2)C(=O)/C(=C/c2ccc(F)c([N+](=O)[O-])c2)C1
NF-kB SEAP reporter activity [2, 9]: 0.151
NF-kB SEAP reporter activity [2, 10]: 0.267
